Reference: PubChem BioAssay
Activity calls are given as the source filed them.

Key:
[1] = test system: PRMT1 (protein arginine N-methyltransferase 1); assay: PRMT1 binders on small-molecule microarrays, primary screen, biochemical, small-molecule microarray, 635 nm fluorescence (AID 1088); conditions: small-molecule microarray binding, higher = more signal;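 also: binding of Prmt1 protein to compounds spotted on small-molecule microarray slides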
[2] = yeast growth modulation, basal conditions, primary screen, YJM789 clinical isolate, OD600, 24 h (AID 1089);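 also: growth of clinical yeast isolate S. cerevisiae YJM 789 seeded 1000 cells per well; test concentration not given here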; conditions: S. cerevisiae YJM789 growth, higher = more signal, called active from +8 up or from −8 down
[3] = fission yeast growth modulation, primary screen, strain 972, OD600, 24 h, no modulator (AID 1090);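 also: basal condition with compound alone and no growth modifier present; test concentration not given here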; conditions: S. pombe 972 growth, higher = more signal, called active from +8 up or from −8 down
[4] = S. cerevisiae growth modulation with rapamycin, primary screen, strain BY4716, OD600, 96 h (AID 1091); conditions: higher = more signal, called active from +8 up or from −8 down; also: test concentration not given here
[5] = molecular target: Torsin-1A-interacting protein 2 (Homo sapiens) (UniProt Q8NFQ8); assay: LULL1 binders on small-molecule microarray, primary screen, cell lysate, human LULL1 lysate, 635/667 nm fluorescence (AID 1092); conditions: hLULL1 lysate binding, 635 nm fluorescence, higher = more signal;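 also: probe is lysate of COS7 cells overexpressing human LULL1; score merges per-feature 667 nm fluorescence with signal-to-noise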
Sequence of Torsin-1A-interacting protein 2 (Homo sapiens) (Q8NFQ8 whole entry, looked up): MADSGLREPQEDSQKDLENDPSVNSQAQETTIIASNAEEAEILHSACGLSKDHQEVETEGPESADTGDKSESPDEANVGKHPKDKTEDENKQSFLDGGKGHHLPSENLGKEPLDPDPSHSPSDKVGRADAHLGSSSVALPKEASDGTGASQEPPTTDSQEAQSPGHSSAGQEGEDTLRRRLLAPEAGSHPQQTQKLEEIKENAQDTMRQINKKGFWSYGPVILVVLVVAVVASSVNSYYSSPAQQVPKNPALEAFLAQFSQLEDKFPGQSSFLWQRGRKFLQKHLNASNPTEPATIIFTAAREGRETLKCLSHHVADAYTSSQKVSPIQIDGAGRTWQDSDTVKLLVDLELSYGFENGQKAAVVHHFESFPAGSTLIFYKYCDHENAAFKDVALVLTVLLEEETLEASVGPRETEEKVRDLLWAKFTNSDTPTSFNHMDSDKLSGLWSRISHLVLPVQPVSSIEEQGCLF

[6] = E. coli growth modulation, two-sided OD650, primary screen, E. coli filamentation project, strain DRC41, 24 h (AID 1093); conditions: OD650, 24 h, higher = more signal, called active from +8 up or from −8 down;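 also: MC1000 strain lacking acrAB efflux and sulA so SOS filamentation is blocked; test concentration not given here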
[7] = small-molecule microarray binders of probe aLefty2, primary screen, biochemical, biotinylated probe, 635/667 nm fluorescence (AID 1094); conditions: higher = more signal;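 also: score merges spot fluorescence near 667 nm with spot signal-to-noise ratio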
[8] = test system: Noggin (protein binding on small-molecule microarray); assay: Noggin binders on small-molecule microarray, primary screen, biochemical, 635/667 nm fluorescence (AID 1095); conditions: 635 nm fluorescence, higher = more signal;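 also: score merges 667 nm feature fluorescence with signal to noise over triplicate slides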
[9] = molecular target: Neurogenic locus notch homolog protein 3 (Homo sapiens) (UniProt Q9UM47); assay: NOTCH3 binders on small-molecule microarray, primary screen, biochemical, 635/667 nm fluorescence (AID 1096); conditions: NOTCH3 binding, 635 nm fluorescence, higher = more signal
Sequence of Neurogenic locus notch homolog protein 3 (Homo sapiens) (Q9UM47 whole entry, looked up): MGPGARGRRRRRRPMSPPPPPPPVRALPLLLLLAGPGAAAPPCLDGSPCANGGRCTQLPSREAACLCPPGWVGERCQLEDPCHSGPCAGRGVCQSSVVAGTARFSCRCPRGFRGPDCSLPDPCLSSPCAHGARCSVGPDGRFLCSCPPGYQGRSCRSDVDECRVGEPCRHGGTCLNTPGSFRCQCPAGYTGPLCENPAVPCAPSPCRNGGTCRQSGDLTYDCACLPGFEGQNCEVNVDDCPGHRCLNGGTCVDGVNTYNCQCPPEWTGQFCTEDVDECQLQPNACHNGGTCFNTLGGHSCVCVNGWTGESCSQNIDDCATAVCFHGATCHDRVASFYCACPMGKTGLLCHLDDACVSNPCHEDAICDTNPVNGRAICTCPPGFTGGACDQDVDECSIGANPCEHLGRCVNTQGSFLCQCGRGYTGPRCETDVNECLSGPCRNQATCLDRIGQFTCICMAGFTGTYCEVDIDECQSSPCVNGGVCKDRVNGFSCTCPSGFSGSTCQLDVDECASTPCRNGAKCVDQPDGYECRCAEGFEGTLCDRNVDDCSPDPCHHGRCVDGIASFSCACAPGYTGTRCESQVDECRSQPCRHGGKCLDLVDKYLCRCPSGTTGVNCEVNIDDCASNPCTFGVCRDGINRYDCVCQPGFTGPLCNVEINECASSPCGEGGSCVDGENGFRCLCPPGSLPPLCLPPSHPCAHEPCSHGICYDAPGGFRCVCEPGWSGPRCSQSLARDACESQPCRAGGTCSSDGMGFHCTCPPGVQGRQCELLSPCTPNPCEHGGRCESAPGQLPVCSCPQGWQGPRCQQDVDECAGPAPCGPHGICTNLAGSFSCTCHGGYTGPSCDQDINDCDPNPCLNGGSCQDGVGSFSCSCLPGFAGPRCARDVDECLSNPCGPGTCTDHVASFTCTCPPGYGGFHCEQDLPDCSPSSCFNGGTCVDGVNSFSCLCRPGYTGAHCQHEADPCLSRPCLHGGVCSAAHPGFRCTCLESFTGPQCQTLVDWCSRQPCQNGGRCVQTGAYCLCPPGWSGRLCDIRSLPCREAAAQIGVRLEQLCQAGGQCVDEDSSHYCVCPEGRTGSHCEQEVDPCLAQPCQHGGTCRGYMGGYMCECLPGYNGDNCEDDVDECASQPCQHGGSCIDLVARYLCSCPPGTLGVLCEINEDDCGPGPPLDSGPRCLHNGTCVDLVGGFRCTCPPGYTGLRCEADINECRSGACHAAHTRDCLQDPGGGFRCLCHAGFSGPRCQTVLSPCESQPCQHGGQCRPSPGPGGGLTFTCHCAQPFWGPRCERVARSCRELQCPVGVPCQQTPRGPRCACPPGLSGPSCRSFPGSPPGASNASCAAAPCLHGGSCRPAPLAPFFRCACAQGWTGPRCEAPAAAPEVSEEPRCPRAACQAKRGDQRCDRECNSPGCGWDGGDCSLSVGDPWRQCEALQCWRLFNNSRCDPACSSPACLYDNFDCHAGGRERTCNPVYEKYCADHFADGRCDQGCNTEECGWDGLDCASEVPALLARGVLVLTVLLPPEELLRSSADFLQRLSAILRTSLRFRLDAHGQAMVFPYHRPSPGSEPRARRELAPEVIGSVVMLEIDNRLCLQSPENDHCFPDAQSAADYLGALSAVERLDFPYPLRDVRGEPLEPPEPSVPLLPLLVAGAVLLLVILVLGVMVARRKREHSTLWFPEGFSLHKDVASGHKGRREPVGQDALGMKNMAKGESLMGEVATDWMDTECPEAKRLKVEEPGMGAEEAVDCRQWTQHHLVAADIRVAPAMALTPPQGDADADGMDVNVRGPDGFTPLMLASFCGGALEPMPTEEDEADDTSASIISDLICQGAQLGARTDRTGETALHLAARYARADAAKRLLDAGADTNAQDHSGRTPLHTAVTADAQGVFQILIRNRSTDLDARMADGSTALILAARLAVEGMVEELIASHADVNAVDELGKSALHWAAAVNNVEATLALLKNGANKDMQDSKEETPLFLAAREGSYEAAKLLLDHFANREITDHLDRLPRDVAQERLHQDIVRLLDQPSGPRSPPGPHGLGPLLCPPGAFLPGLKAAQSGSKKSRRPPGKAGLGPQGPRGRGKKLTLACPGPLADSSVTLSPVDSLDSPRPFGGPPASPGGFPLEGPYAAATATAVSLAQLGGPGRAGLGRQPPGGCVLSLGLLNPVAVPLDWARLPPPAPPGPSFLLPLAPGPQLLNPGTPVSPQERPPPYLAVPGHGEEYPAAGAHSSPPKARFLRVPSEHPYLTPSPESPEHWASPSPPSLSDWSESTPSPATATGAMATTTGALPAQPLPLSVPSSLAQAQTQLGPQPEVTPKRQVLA

[10] = small-molecule microarray binders of probe aEGFR, primary screen, biochemical, biotinylated probe, 635/667 nm fluorescence (AID 1097); conditions: higher = more signal;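 also: probe is a biotinylated anti-EGFR antibody binding compounds printed on slides; score combines fluorescence near 667 nm and signal to noise of each spot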
[11] = test system: Plasmodium falciparum Sir2 (PF13_0152, Sir2A); assay: pfSir2 binders on small-molecule microarrays, primary screen, biochemical, small-molecule microarray, 635 nm fluorescence (AID 1098); conditions: small-molecule microarray binding, fluorescence 635 nm; higher = more signal;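 also: score merges spot fluorescence intensity with its signal-to-noise ratio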
[12] = small-molecule microarray binders of probe aDKK1, primary screen, biochemical, biotinylated probe, 635/667 nm fluorescence (AID 1099); conditions: higher = more signal;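 also: score merges 667nm spot fluorescence with signal to noise across triplicate slides; reference of the scale not given here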
[13] = small-molecule microarray binders of probe aCHRDL2, primary screen, biochemical, biotinylated probe, 635/667 nm fluorescence (AID 1100); conditions: higher = more signal
[14] = splicing luciferase reporter signal modulators, primary screen, spliceosome inhibition project, cell-based, HEK293, splice +/- reporter (AID 1101); conditions: luminescence, 24 h, higher = more signal, called active from +8 up or from −8 down;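 also: HEK293 cells carrying a splicing-competent luciferase reporter gene; test concentration not given here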
[15] = molecular target: Fibroblast growth factor 10 (Homo sapiens) (UniProt O15520); assay: FGF10 binders on small-molecule microarrays, primary screen, biochemical, small-molecule microarray, 635 nm fluorescence (AID 1102); conditions: FGF10 binding, fluorescence 635 nm, higher = more signal
Sequence of Fibroblast growth factor 10 (Homo sapiens) (O15520 whole entry, looked up): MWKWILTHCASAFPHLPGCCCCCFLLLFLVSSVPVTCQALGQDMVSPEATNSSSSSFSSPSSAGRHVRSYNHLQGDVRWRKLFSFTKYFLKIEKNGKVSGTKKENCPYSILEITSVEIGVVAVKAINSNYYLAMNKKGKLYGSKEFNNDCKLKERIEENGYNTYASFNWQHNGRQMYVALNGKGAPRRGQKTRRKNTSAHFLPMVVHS

[16] = test system: glycogen synthase kinase-3 (GSK3A per assay name; protocol says GSK3B); assay: GSK3 binders on small-molecule microarrays, primary screen, biochemical, small-molecule microarray, 635 nm fluorescence, GSK3A (AID 1103); conditions: small-molecule microarray binding, fluorescence 635 nm; higher = more signal; also: the record names both GSK3A and GSK3B
[17] = molecular target: Epidermal growth factor receptor (Homo sapiens) (UniProt P00533); assay: EGFR binders on small-molecule microarrays, primary screen, biochemical, small-molecule microarray, 635 nm fluorescence (AID 1104); conditions: EGFR binding, higher = more signal;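 also: score merges 667 nm emission intensity with spot signal to noise over triplicate slides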
Sequence of Epidermal growth factor receptor (Homo sapiens) (P00533 whole entry, looked up): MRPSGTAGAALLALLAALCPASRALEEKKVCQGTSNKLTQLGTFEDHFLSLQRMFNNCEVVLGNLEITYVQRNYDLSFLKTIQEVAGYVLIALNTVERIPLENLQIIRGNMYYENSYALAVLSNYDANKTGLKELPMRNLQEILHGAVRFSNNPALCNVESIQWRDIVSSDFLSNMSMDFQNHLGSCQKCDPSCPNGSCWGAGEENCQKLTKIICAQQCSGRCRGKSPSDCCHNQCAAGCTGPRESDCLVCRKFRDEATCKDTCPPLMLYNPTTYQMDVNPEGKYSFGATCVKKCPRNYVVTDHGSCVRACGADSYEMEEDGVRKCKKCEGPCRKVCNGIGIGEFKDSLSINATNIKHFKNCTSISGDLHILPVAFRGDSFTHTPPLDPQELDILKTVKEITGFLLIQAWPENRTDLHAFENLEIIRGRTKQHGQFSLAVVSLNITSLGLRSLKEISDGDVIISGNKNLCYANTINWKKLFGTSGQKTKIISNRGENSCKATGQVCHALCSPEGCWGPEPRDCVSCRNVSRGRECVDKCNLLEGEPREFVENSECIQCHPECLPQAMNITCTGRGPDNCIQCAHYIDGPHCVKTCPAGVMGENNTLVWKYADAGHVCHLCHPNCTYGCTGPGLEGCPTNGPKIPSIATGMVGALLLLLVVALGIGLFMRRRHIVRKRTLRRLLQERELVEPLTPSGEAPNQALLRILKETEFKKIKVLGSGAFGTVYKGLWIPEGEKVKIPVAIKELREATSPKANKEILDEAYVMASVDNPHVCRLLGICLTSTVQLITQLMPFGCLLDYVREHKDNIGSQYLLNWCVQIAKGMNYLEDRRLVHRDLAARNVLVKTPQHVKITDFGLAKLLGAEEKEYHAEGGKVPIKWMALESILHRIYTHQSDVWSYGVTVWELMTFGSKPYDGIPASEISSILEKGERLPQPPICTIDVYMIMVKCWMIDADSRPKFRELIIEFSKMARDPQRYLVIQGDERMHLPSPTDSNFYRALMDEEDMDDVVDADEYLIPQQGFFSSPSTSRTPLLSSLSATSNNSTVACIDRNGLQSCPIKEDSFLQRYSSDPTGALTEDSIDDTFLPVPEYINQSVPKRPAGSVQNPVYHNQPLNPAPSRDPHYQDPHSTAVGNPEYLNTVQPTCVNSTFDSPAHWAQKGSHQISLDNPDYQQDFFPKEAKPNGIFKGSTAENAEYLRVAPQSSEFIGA

[18] = molecular target: Follistatin-related protein 3 (Homo sapiens) (UniProt O95633); assay: FSTL3 binders on small-molecule microarrays, primary screen, biochemical, small-molecule microarray, 635 nm fluorescence (AID 1105); conditions: FSTL3 binding, higher = more signal;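 also: score merges emission near 667 nm and signal to noise per printed spot across three slides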
Sequence of Follistatin-related protein 3 (Homo sapiens) (O95633 whole entry, looked up): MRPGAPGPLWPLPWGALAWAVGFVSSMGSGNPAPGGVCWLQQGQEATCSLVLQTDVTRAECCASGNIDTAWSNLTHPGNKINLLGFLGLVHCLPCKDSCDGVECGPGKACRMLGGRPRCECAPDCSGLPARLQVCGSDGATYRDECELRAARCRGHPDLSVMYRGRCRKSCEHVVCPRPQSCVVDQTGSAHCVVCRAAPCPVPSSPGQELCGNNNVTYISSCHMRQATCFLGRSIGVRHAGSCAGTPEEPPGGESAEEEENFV

[19] = molecular target: Dickkopf-related protein 1 (Homo sapiens) (UniProt O94907); assay: DKK1 binders on small-molecule microarrays, primary screen, biochemical, small-molecule microarray, 635 nm fluorescence scan (AID 1106); conditions: DKK1 binding, higher = more signal;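 also: score merges emission near 667 nm with signal to noise over three replicate slides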
Sequence of Dickkopf-related protein 1 (Homo sapiens) (O94907 whole entry, looked up): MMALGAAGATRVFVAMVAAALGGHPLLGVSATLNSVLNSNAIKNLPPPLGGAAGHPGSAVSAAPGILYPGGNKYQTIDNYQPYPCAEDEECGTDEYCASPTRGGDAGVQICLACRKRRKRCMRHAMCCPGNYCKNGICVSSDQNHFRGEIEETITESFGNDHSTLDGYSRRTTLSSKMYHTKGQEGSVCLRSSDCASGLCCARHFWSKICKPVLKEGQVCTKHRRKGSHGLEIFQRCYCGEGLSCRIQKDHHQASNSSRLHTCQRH

[20] = test system: Inhibin beta A chain (activin A); assay: INHBA (activin A) binders on microarrays, primary screen, biochemical, small-molecule microarray, 635 nm fluorescence scan (AID 1107); conditions: small-molecule microarray binding, higher = more signal;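 also: mouse activin A protein probed at 4.33 µg/mL on printed slides; score merges bound-protein fluorescence near 667 nm with spot signal-to-noise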

| Structure (SMILES) | composite z-score [1] | z-score [2] | z-score [3] | z-score [4] | composite z-score [5] | z-score [6] | composite z-score [7] | composite z-score [8] | composite z-score [9] | composite z-score [10] | composite z-score [11] | composite z-score [12] | composite z-score [13] | z-score [14] | composite z-score [15] | composite z-score [16] | composite z-score [17] | composite z-score [18] | composite z-score [19] | composite z-score [20] |
| --- | --- | --- | --- | --- | --- | --- | --- | --- | --- | --- | --- | --- | --- | --- | --- | --- | --- | --- | --- | --- |
| COCCCNC(=O)[C@@]1(Cc2ccccc2I)c2ccccc2C(=O)N(Cc2ccccc2)[C@H]1c1ccc(CO)cc1 | 0.96 | 0.411 (inactive) | 0.512 (inactive) | 0.951 (inactive) | 1.62 | 0.0006 (inactive) | -0.204 | -1.27 | -1.37 | -0.302 | -0.67 | -0.113 | 0.394 | -0.356 (inactive) | -1.25 | -1.43 | -2.16 | -1.56 | -1.41 | -1.59 |
| COc1ccc(C(=O)Nc2cccc(CN3C(=O)[C@@]4(O[C@@H](CCn5cc([C@H](O)c6ccccc6)nn5)[C@H]([Si](C)(C)c5ccc(OC)cc5)[C@H]4C)c4ccccc43)c2)cc1 | 0.677 | -0.384 (inactive) | -1.17 (inactive) | 0.0585 (inactive) | 1.11 | -0.594 (inactive) | 0.0123 | 1.58 | 0.806 | -0.0947 | 1.19 | 0.142 | 0.634 | -1.46 (inactive) | 1.21 | 0.175 | -0.219 | 0.206 | 0.249 | 1.16 |
| O=C1O[C@H](c2ccccc2)[C@H](c2ccccc2)N2[C@H]1[C@@H](C(=O)Nc1nc3ccccc3s1)[C@]1(C(=O)Nc3ccc(C#CC4=CCCCC4)cc31)[C@H]2c1ccc(OCCO)cc1 | 1.55 | 1.79 (inactive) | 1.42 (inactive) | 1.54 (inactive) | 3.26 | 0.476 (inactive) | 0.291 | 0.715 | 1.07 | -0.118 | 0.956 | -0.004 | 0.54 | -0.718 (inactive) | 1 | 1.3 | 0.202 | 0.891 | 0.779 | 0.881 |
| COCCOC(=O)N1C(=O)[C@@]2(c3cc(C#CC4=CCCCC4)ccc31)[C@H](C(=O)N1CCN(c3ncccn3)CC1)[C@H]1C(=O)O[C@H](c3ccccc3)[C@H](c3ccccc3)N1[C@@H]2c1ccc(OCCO)cc1 | 1.55 | 1.48 (inactive) | 0.442 (inactive) | 3.23 (inactive) | 2.02 | 0.0301 (inactive) | 0.415 | 0.554 | 1.14 | 0.145 | -0.424 | 0.282 | 0.298 | -0.902 (inactive) | 1.3 | 1.18 | 0.959 | 1.37 | 0.994 | 1.26 |
| O=C1OCCC=C[C@H]2OC34C=CCN(c5ccc6ccccc6c5)C(=O)[C@H]3N(CCCCCCO)C(=O)[C@@H]4C12 (stereo not given in full) | 0.864 | 0.494 (inactive) | -1.55 (inactive) | 0.22 (inactive) | 0.911 | 0.67 (inactive) | -0.087 | -1.63 | -0.228 | -0.178 | 0.924 | -0.0082 | 0.187 | -0.225 (inactive) | -0.916 | -0.817 | -1.07 | -0.917 | -1.26 | 0.56 |
| O=C1c2ccccc2[C@](Cc2ccccc2I)(C(=O)O)[C@H](c2ccc(CO)cc2)N1Cc1ccccc1C(F)(F)F | 1.12 | 0.817 (inactive) | 0.0662 (inactive) | 0.0262 (inactive) | 3.14 | -0.255 (inactive) | -0.243 | 0.033 | 0.263 | -0.379 | 0.674 | -0.483 | -0.388 | 0.185 (inactive) | -0.414 | 0.464 | -0.709 | 0.19 | -0.376 | 0.353 |
| C=C(C(=O)CC[C@H](OC(=O)c1cccnc1)c1ccccc1OCCO)C(C)C | 1.53 | -2.6 (inactive) | -0.267 (inactive) | -0.598 (inactive) | 1.58 | -0.0377 (inactive) | 0.0692 | 1.71 | 0.423 | 0.0004 | 1.14 | -0.109 | -0.0641 | 3.21 (inactive) | 1.56 | 0.98 | 1.25 | 1.13 | 0.962 | 1.11 |
| CCCC[C@@H]1C[C@H]1[C@@H](NC(=O)c1ccco1)c1ccccc1 | -0.206 | -0.867 (inactive) | -15.3 (active) | -0.0654 (inactive) | -0.832 | -1.61 (inactive) | -0.121 | -1.77 | -0.716 | -0.25 | -1.69 | -0.145 | 1.01 | 0.00344 (inactive) | -1.01 | -1.31 | -2.01 | -1.63 | -2.05 | 0.735 |
| C#C[C@H]1Oc2ccccc2S(=O)(=O)N2CCC[C@@H]12 | -0.513 | -0.346 (inactive) | -0.133 (inactive) | -1.55 (inactive) | -0.607 | -0.738 (inactive) | -0.0804 | 0.636 | -0.226 | -0.0564 | 0.578 | -0.215 | -0.0688 | 0.724 (inactive) | -0.0502 | 0.0695 | 0.354 | 0.712 | 1.29 | 1.74 |
| COCC1=C([C@H](O)CCc2ccccc2)[C@H](CO)[C@@H]2C(=O)N(Cc3ccccc3)C(=O)[C@@H]2C1 | -0.197 | 0.226 (inactive) | -0.819 (inactive) | -0.177 (inactive) | -0.0602 | 1.38 (inactive) | -0.235 | 0.49 | 0.248 | -0.0794 | -0.0333 | -0.253 | -0.25 | 0.212 (inactive) | 0.438 | 0.0321 | 0.313 | 0.265 | 0.391 | 0.554 |
